This note sets out measurements from article PMC4336329 (PLoS ONE, 2015).

About 14,000 (4.5%) of roughly 310,000 compounds showed an effect of 50% or more. Effects have a minus sign here. This excerpt belongs to a sample that is enriched for strong results.
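Further: peak tail current of the secondary pulse compared with the same well before compound.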

The target in this experiment is human ether-à-go-go-related gene (hERG) potassium channel (human, UniProt Q12809). The experiment can be described thus: primary screen, population patch clamp on CHO cells stably expressing hERG; higher = less effect of the substance. Here is the method: Briefly, Chinese hamster ovary (CHO) cells stably expressing the hERG channel were dislodged from tissue culture flasks and dispensed into PPC plates. […] During the recording, background leak currents were estimated by a 100 ms step to -80 mV from an initial holding potential of -70 mV and subtracted from the subsequent current measurement. The campaign was conducted in two phases using slight differences in recording protocol. In the first phase, the initial voltage pulse used a 100 ms step to -30 mV from a holding potential of -70 mV, a 2 s conditioning step to +25 mV, and a 2 s test step to -30 mV. During the second phase of the screen, the potential during the conditioning step was raised to +45 mV. In both phases of the campaign, a secondary voltage pulse was applied using the same parameters as the second phase initial pulse. The initial and secondary pulses were applied in the absence of compound, and upon application of 1 μM and 10 μM test concentrations. […]
Sequence of human ether-à-go-go-related gene (hERG) potassium channel (Q12809 whole entry, looked up): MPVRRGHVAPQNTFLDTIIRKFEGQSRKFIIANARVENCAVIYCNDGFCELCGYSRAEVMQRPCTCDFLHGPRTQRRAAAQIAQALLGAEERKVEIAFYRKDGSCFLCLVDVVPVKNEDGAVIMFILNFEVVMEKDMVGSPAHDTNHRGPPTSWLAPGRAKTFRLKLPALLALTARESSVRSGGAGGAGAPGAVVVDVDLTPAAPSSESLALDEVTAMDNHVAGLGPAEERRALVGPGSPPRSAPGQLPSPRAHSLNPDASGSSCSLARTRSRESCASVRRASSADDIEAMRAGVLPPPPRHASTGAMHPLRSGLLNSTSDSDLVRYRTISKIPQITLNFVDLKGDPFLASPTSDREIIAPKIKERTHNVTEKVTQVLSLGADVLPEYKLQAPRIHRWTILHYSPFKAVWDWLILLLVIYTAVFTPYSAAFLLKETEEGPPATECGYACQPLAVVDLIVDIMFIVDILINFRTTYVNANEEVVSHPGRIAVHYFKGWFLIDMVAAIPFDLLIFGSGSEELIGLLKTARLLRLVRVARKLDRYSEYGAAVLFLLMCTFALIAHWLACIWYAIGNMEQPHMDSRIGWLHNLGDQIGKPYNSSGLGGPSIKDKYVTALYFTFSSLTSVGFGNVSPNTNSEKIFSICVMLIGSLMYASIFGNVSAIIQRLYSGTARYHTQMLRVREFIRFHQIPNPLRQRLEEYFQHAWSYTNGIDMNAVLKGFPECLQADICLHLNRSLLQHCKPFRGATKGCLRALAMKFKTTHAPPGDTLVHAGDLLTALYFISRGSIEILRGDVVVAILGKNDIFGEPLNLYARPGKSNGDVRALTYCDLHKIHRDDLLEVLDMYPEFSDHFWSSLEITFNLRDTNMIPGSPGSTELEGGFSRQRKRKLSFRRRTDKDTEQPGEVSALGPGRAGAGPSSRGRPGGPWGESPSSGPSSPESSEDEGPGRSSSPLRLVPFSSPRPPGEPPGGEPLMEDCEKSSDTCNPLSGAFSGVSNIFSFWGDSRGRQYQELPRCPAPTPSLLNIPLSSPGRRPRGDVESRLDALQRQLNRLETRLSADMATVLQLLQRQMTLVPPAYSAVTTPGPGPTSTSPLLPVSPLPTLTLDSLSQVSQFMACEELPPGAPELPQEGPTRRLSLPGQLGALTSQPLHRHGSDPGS
As to `Cc1cccc(-n2[nH]c3c4c(ccc3c2=O)C(=O)c2ccccc2C4=O)c1`, the “hERG current change (%, negative = inhibition) at 10uM” value was 4.95%.
Take `COc1ccc(CN2CCCC(C(=O)c3ccc(Cl)cc3)C2)cc1Cn1cncn1` (stereo not drawn): the “hERG current change (%, negative = inhibition) at 10uM” value is on record as -78%.
On to `CCN(CC)C(=O)CSc1nc2ccccc2c(=O)n1CC1CCCCC1`, for which the “hERG current change (%, negative = inhibition) at 10uM” value is -61%.
`COC(=O)N/N=C\c1ccc(OC/C=C/c2ccccc2)c(OC)c1`: the “hERG current change (%, negative = inhibition) at 10uM” value was 6.04%.
As for `COc1ccc(N2CCN(C(=O)c3ccc(C)cc3)CC2)c([N+](=O)[O-])c1`, the figure is -62.9%.
With `CN(C)CC(=O)c1c(N)n(Cc2ccccc2)c(=O)n(C)c1=O`, the “hERG current change (%, negative = inhibition) at 10uM” value is -7.58%.
Under `CC1CCN(CCc2nc3ccccc3[nH]2)CC1` stands -63.7%; under `C=CCOC(=O)C1=C[C@H](c2ccc(C(F)(F)F)cc2)[C@@H](CCCO)[C@H](OCC)O1`, -16.3%.
Consider `CCOC(=O)c1sc2ncn(C(CC)C(=O)OC)c(=O)c2c1C` (stereo not drawn), for which the “hERG current change (%, negative = inhibition) at 10uM” value is recorded as 9.35%.
Consider `COC(=O)NCc1ccc(CNC(=O)OC)cc1`, for which the “hERG current change (%, negative = inhibition) at 10uM” value is 4.84%.
For `CCOC(=O)N1CCN(C(=O)CN(c2cc(Cl)ccc2OC)S(=O)(=O)c2ccccc2)CC1`, the “hERG current change (%, negative = inhibition) at 10uM” value is on record as -19.4%.
Regarding `Cc1ccc(Sc2c([N+](=O)[O-])ncn2C)cc1`, the “hERG current change (%, negative = inhibition) at 10uM” value was 3.39%.
As for `O=S(=O)(Nc1ccc(S(=O)(=O)N2CCCC2)cc1)c1ccccc1Br`, the “hERG current change (%, negative = inhibition) at 10uM” value is given as 3.27%.
Take `O=C(CN1CCCC1)Nc1c2c(nc3ccccc13)N(Cc1ccccc1)CC2.O=C(O)C(=O)O`: the “hERG current change (%, negative = inhibition) at 10uM” value was 6.05%.
As for `O=C(OCC(=O)N(CCc1ccccc1)Cc1ccccc1)c1ccccc1[N+](=O)[O-]`, the “hERG current change (%, negative = inhibition) at 10uM” value is on record as 1.95%.
With `Oc1ccc(-c2cc(-c3ccc(O)cc3)nc(-c3ccccc3)n2)cc1`, the “hERG current change (%, negative = inhibition) at 10uM” value worked out at 20.1%.
Under `NC(=O)C1CCN(Cc2nc3cc(Cl)ccc3c(=O)[nH]2)CC1` stands 5.22%.
Under `COC(=O)C1=C(C(=O)OC)[C@@H]2N(C)c3ccccc3[C@@]23C[C@@H](C(=O)OC)N(C(=O)c2cccs2)C3=N1` stands -10.1%; under `CC(C)(CNC(=O)c1cc(Cl)c(O)c(Cl)c1)N1CCCCC1`, 4.69%; under `Cc1ccc(S(=O)(=O)N2CCN(c3ccnc4cc(Cl)ccc34)CC2)cc1C`, 30.7%.
As for `CC(C)NC(=O)C(=O)NCCN1CCN(C(=O)c2ccc(C(C)(C)C)cc2)CC1`, the figure is -3.01%; as for `CCCc1nc2ccccc2[nH]1`, 24.6%; as for `CC(=O)Nc1ccc(NC(=O)CSc2nnc(-c3cccs3)n2C)cc1`, -7.69%.
With `CCCc1[nH]n(-c2ccc([N+](=O)[O-])cc2)c(=O)c1C(C)=NCc1ccncc1`, the “hERG current change (%, negative = inhibition) at 10uM” value is -52.4%.
Under `O=C(Cn1nnc(-c2ccccc2F)n1)OCC(=O)c1ccccc1` stands 10.9%; under `CCOC(=O)c1ccc(-n2ccnc2)c(NC(=O)c2ccc(C(C)(C)C)cc2)c1`, -41%; under `CC(=O)N1CCN(C(=O)c2cccc(S(=O)(=O)NCc3ccccc3)c2)CC1`, 5.5%.
As for `CCOC(=O)c1c(C)[nH]c(N=Nc2ccc(OC)cc2)c1C`, the “hERG current change (%, negative = inhibition) at 10uM” value is listed as -0.496%.
In the case of `CCC(=O)Nc1ccc2c(c1)nc(CCN1CCCCC1)n2C`, the “hERG current change (%, negative = inhibition) at 10uM” value is given as 7.26%.
In the case of `Cc1ccc(NC(=O)CNCc2ccccn2)cc1S(=O)(=O)N(C)C`, the “hERG current change (%, negative = inhibition) at 10uM” value was 20.9%.
For `O=C(O)c1cc2c(s1)-c1ccccc1OC2`, the “hERG current change (%, negative = inhibition) at 10uM” value is on record as 9.73%.
For `Cc1cc(=O)oc2ccc(OCc3ccccc3)cc12`, the “hERG current change (%, negative = inhibition) at 10uM” value was 5.11%.
Consider `O=C(CN1CCN(c2ccccn2)CC1)Nc1ccccc1F`, for which the “hERG current change (%, negative = inhibition) at 10uM” value is reported as 1.45%.
For `CCC1C=C(c2ccccc2)C=CN=C1N(CC)CC` (stereo not drawn), the “hERG current change (%, negative = inhibition) at 10uM” value is given as -61.6%.
Under `COc1ccc(-c2cc(C3CCN(C(=O)OC(C)(C)C)CC3)[nH]n2)cc1` stands -26.4%; under `CCOc1ccc(NC(=O)Cn2nc(C(N)=O)c3ccccc3c2=O)cc1S(=O)(=O)N1CCCC1`, 0.537%.
With `Cc1cc(C(=O)OCC(=O)Nc2ccc(F)cc2)c(C)n1C1CC1`, the “hERG current change (%, negative = inhibition) at 10uM” value was 5.51%.
For the compound `COc1ccc(-c2nn(-c3ccccc3)cc2C(=O)NCC2CCCO2)cc1` (stereo not drawn), the “hERG current change (%, negative = inhibition) at 10uM” value is recorded as -0.557%.
Consider `c1coc(-c2cc(C3CCNCC3)[nH]n2)c1`, for which the “hERG current change (%, negative = inhibition) at 10uM” value is on record as 15.5%.
`CC1CCCN(C(=O)CN2C(=O)C(C)Oc3ccccc32)C1` (stereo not drawn): the “hERG current change (%, negative = inhibition) at 10uM” value was 8.2%.
Take `COc1cccc(CN2CCN(Cc3ccc4c(NC(C)=O)cccc4n3)CC2CCO)c1` (stereo not drawn): the “hERG current change (%, negative = inhibition) at 10uM” value is reported as 5.13%.
Regarding `CCn1c(SCc2nc(-c3ccc(Cl)cc3)no2)nnc1-c1ccco1`, the “hERG current change (%, negative = inhibition) at 10uM” value is listed as -62%.
On to `O=C(O)c1ccc(NCc2nc3ccccc3n2Cc2ccccc2)cc1`, for which the “hERG current change (%, negative = inhibition) at 10uM” value is given as -4.61%.
In the case of `CC(OC(=O)c1ccc(NS(=O)(=O)c2cccs2)cc1)C(=O)N(C)C1CCCCC1` (stereo not drawn), the “hERG current change (%, negative = inhibition) at 10uM” value came out at -0.558%.
Regarding `CCOc1ccc(CNC(=O)C2CCN(c3nn4c(=O)cc(C)nc4s3)CC2)cc1`, the “hERG current change (%, negative = inhibition) at 10uM” value turned out to be -45.8%.
Under `O=C(NCCCn1ccnc1)c1cc(-c2ccncc2)nc2ccccc12` stands -56.3%.
With `CC1CCN(CCC(=O)Nc2ccc(Cl)cc2)CC1.Cl`, the “hERG current change (%, negative = inhibition) at 10uM” value is -56.9%.
As for `Cc1ccc(C(=O)N2CCC(C)CC2)cc1S(=O)(=O)N1CCCCC1`, the figure is -10.2%; as for `COc1ccc(Cl)cc1NC(=O)CNC(c1ccccc1)c1ccccc1`, 12.6%; as for `CCO[C@@H]1OC(C(=O)N2CCCCCCC2)=C[C@H](c2ccc(C(F)(F)F)cc2)[C@H]1CCCO`, -21.4%.
`O=C(NNC(=O)c1cccc(O)c1)Nc1ccc([N+](=O)[O-])cc1`: the “hERG current change (%, negative = inhibition) at 10uM” value is 16.3%.
On to `CCOC(=O)C1(Cc2cccc(OC)c2)CCN(Cc2cccn2-c2nccs2)CC1`, for which the “hERG current change (%, negative = inhibition) at 10uM” value is -72%.
For the compound `CCN1CCN(Cc2cccc(Oc3ccccc3)c2)CC1`, the “hERG current change (%, negative = inhibition) at 10uM” value turned out to be -35.9%.
As for `CC1CC(OCC(O)CN2CCCCC2C)CC(C)(C)C1.Cl` (stereo not drawn), the figure is -25.8%.
With `CCc1ccc(-c2nnn(Cc3nc4ccccc4s3)n2)cc1`, the “hERG current change (%, negative = inhibition) at 10uM” value is -10.3%.
On to `CNC(=O)c1ccsc1NC(=O)C1CCN(S(=O)(=O)c2cccs2)CC1`, for which the “hERG current change (%, negative = inhibition) at 10uM” value is -55.1%.
Under `Cc1ccc(C)c(Nc2ccc(C(=O)NCCc3ccccc3)cn2)c1` stands -20.9%; under `CCn1ncc(Br)c1C(=O)Nc1sc2c(c1C(=O)OC)CCC2`, -40.8%; under `COc1ccc(OC(C)c2nnc(N)s2)cc1` (stereo not drawn), -71.4%.
Regarding `CCCC(=O)Nc1ccc2c(c1)nc(CN1CCN(C(=O)OCC)CC1)n2CC`, the “hERG current change (%, negative = inhibition) at 10uM” value is on record as 9.54%.
Regarding `O=c1[nH]c2cc3c(cc2cc1CN(Cc1cccnc1)C(=S)NCc1ccco1)OCO3`, the “hERG current change (%, negative = inhibition) at 10uM” value was -52.5%.
In the case of `O=C(C1=NN[C@@H]2C(=O)N(Cc3ccccc3)C(=O)[C@H]12)c1ccc([N+](=O)[O-])cc1`, the “hERG current change (%, negative = inhibition) at 10uM” value is -50.2%.
Turning to `CC(=O)Nc1ccc(N2C(=O)C3C4CC(=O)C(c5ccccc54)C3C2=O)cc1` (stereo not drawn), the “hERG current change (%, negative = inhibition) at 10uM” value is 7.32%.
For the compound `COc1cccc(CC(NC(C)=O)C(=O)NC2CCN(c3c(Cc4ccccc4)c(C)nc4ncnn34)CC2)c1` (stereo not drawn), the “hERG current change (%, negative = inhibition) at 10uM” value came to -0.458%.
For `COC(=O)C1NN=C(C(=O)c2ccc(Br)cc2)C1c1cccc(Br)c1` (stereo not drawn), the “hERG current change (%, negative = inhibition) at 10uM” value was found to be 2.42%.
As for `O=C1CC(c2cccnc2)=NN1c1ccc(Cl)cc1Cl`, the figure is 12.1%; as for `CCc1c(C(=O)NNC(=S)NC2CCCCC2)csc1C`, 16.3%; as for `Cl.O=C1CC(=C(c2ccccc2)c2ccccc2)C(=O)N1CCCCN1CCN(c2cccc(Cl)c2)CC1`, -46%.
On to `COCCn1c(SCC(=O)Nc2cccc(S(N)(=O)=O)c2)nc2cc(Cl)ccc2c1=O`, for which the “hERG current change (%, negative = inhibition) at 10uM” value is reported as -38.8%.
On to `CC(NC(=O)COc1ccc([N+](=O)[O-])cc1)c1ccccc1` (stereo not drawn), for which the “hERG current change (%, negative = inhibition) at 10uM” value is reported as -34.5%.
Turning to `Cc1ccc2[nH]c(=O)c(C(c3nnnn3C3CCCC3)N(Cc3cccnc3)Cc3ccco3)cc2c1` (stereo not drawn), the “hERG current change (%, negative = inhibition) at 10uM” value amounted to -5.71%.
Consider `Cl.OCCNCc1cc(Br)ccc1OCc1ccc(Cl)cc1`, for which the “hERG current change (%, negative = inhibition) at 10uM” value was -66.6%.
On to `O=S(=O)([O-])CCC[N+]1(CC#Cc2ccccc2)CCCCC1`, for which the “hERG current change (%, negative = inhibition) at 10uM” value is reported as 33.8%.
As for `CCCC(=O)c1ccc(N2CCN(C(=O)c3ccc(Br)cc3)CC2)c(F)c1`, the “hERG current change (%, negative = inhibition) at 10uM” value is 2.35%.
`Cc1cc(NC(=O)C(C)SCC(=O)OCc2ccc(Cl)cc2Cl)no1` (stereo not drawn): the “hERG current change (%, negative = inhibition) at 10uM” value came to 1.04%.
For `COCCNC(=O)Nc1ccc2c(c1)N(C)C(=O)CS2`, the “hERG current change (%, negative = inhibition) at 10uM” value worked out at 11.5%.
In the case of `CN(Cc1ccccc1)CC1CCCN(CCc2ccccc2F)C1` (stereo not drawn), the “hERG current change (%, negative = inhibition) at 10uM” value was -49.9%.
Under `COc1ccc(CNC(=O)C2CCC(CNS(=O)(=O)c3cccs3)CC2)cc1` (stereo not drawn) stands -18.9%; under `COc1ccc(NS(=O)(=O)c2ccc(O)c(NC(=O)c3ccc(S(=O)(=O)N4CCCCCC4)cc3)c2)cc1`, 1.73%.
`O=C(CN1CCN(C(=O)c2ccco2)CC1)Nc1ccccc1-c1ccccc1`: the “hERG current change (%, negative = inhibition) at 10uM” value was -50.5%.
As for `CCCC1S/C(=N/N=C/c2ccc(C)cc2)N(Cc2ccc(OC)cc2)C1=O` (stereo not drawn), the figure is 9.81%.
